# Assay results as given in PubChem BioAssay (EPA / NIEHS).
# Active and inactive are the calls of the source. Rule for the calls: active = hit-call score of the fitted dose curve at least 0.9, where 1 is the maximum; inactive = score below 0.9.
# Assay: CCTE_Shafer_MEA_acute_per_burst_spike_number_mean: CCTE's Neural Acute Assay for Average Number of Spikes Per Burst, Shafer Lab (AID 2284015);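 note: hits are decreases in mean spikes per burst versus baseline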
# Method: CCTE_Shafer_MEA_acute assay is conducted using Axion Biosystems 48 well microelectrode array (MEA) plates and Maestro recording system. Each well of the MEA plate contains a grid of 16 microelectrodes embedded in the culture surface. Electrically active cells, such as neurons, can be cultured over the electrodes, and electrical activity in these cells can be recorded extracellularly. The spontaneous firing of neurons is captured from each electrode on a microsecond timescale providing both temporally and spatially precise data. […] The CCTE_Shafer_MEA_acute assay uses primary cultures of rat cortical neurons. As these cultures mature over time, neural networks develop functional activity and form cohesive networks in which electrical activity can be highly coordinated. Baseline 40-minute recordings are made on days post-plating 13 or 15, followed by a secondary 40-minute recording after chemical exposure.CCTE_Shafer_MEA_acute_per_burst_spike_number_mean is a component of the CCTE_Shafer_MEA_acute assay. It measures the average number of spikes (action potential firings) in a single-electrode burst (temporally-clustered group of spikes) during a recording in a microelectrode array (MEA) using Axion Biosystems Maestro 768 channel amplifier with the AxIS adaptive spike detector. The recordings before and after chemical treatment are used to calculate a percent change in the mean number of spikes per burst in each well.Data from the assay component CCTE_Shafer_MEA_acute_per_burst_spike_number_mean was analyzed into 1 assay endpoint. This assay endpoint, CCTE_Shafer_MEA_acute_per_burst_spike_number_mean, was analyzed in the negative analysis fitting direction relative to DMSO as the negative control and baseline of activity. Using a type of functional reporter, gain or loss-of-signal activity can be used to understand electrical activity.
# Spontaneous activity in the cortical cultures was recorded using an Axion Biosystems Maestro 768 channel amplifier and Axion Integrated Studios (AxIS) v1.8 (or later) software. The amplifier recorded from all channels simultaneously (gain = 1200 x; sampling rate = 12.5 kHz/channel): raw signals were filtered with a Butterworth band-pass filter (300-5000 Hz), which filters out slower local field potentials leaving only fast potentials, i.e., "spikes", arising from extracellular currents associated with action potentials (Pine 2006; Wheeler and Nam 2011). On-line spike detection of filtered signals was conducted with the AxIS adaptive spike detector, using a threshold of 8x the root mean squared (rms) noise on each channel. Any electrodes with rms noise levels greater than 5 uV were grounded (e.g., no data were recorded). Once grounded, an electrode was grounded for the duration of the experiment. All recordings were conducted at 37 C. Wells were deemed usable if on the day of the exposure >/= 10 electrodes were active (defined as >/= 5 spikes/min). On DIV 13 or 15, a minimum of three wells from one cortical culture preparation were treated with each compound (0.03-40 uM). Prior to recording baseline activity, each mwMEA plate was placed in the Maestro at 37 C and allowed to sit for 20 min while firing rates stabilized. Baseline activity (40 min) was recorded before the addition of each compound. An additional 40 min of spontaneous activity was recorded in the presence of each compound. Changes in network parameters relative to baseline were assessed following compound treatment.
Structure (SMILES),outcome,AC50
OC12N=C(c3ccccc3)SC1Cc1cc(Cl)ccc12 (stereo unspecified),inactive,–
Cc1cn([C@H]2C[C@H](N=[N+]=[N-])[C@@H](CO)O2)c(=O)[nH]c1=O,inactive,–
NC(=O)c1nc(-c2cccc(-c3cc(F)ccc3OCC(F)(F)C(F)(F)F)c2)n[nH]1,–,4.11 µM (active)
CC(=O)N1CCN(c2ccc(OC[C@H]3CO[C@](Cn4ccnc4)(c4ccc(Cl)cc4Cl)O3)cc2)CC1,inactive,–
CC[C@@H]1C[C@H](N(Cc2cc(C(F)(F)F)cc(C(F)(F)F)c2)C(C)=O)c2cc(C(F)(F)F)ccc2N1C(=O)OC(C)C,inactive,–
CC(C)(c1cc(Br)c(O)c(Br)c1)c1cc(Br)c(O)c(Br)c1,inactive,–
CC/C(=C(/CC)c1ccc(O)cc1)c1ccc(O)cc1,–,6.76 µM (active)
COc1cccc([C@H](O)C2CCN(CCc3ccc(F)cc3)CC2)c1OC,inactive,–
CC(O)CC(C)(C)O (stereo unspecified),inactive,–
c1ccc2n[nH]nc2c1,inactive,–
Cc1c2ccccc2c(C)c2c1ccc1ccccc12,inactive,–
NCc1cccc(C2CCN(C(=O)c3ccc(C#Cc4ccccc4F)o3)CC2)c1,–,35.3 µM (active)
CO[C@H]1/C=C/O[C@@]2(C)Oc3c(C)c(O)c4c(O)c(c(/C=N/N5CCN(C)CC5)c(O)c4c3C2=O)NC(=O)/C(C)=C\C=C\[C@H](C)[C@H](O)[C@@H](C)[C@@H](O)[C@@H](C)[C@H](OC(C)=O)[C@@H]1C,–,12.5 µM (active)
CCN(Cc1cccc(S(=O)(=O)O)c1)c1ccc(C(=C2C=CC(=[N+](CC)Cc3cccc(S(=O)(=O)O)c3)C=C2)c2ccccc2S(=O)(=O)[O-])cc1,inactive,–
CN(C)c1ccc(C(=C2C=CC(=[N+](C)C)C=C2)c2ccc(N(C)C)cc2)cc1,inactive,–
CCCCOC(=O)c1ccc(O)cc1,inactive,–

Structure (SMILES),outcome,AC50
CC1=CC(=O)/C(=C(/C)O)C(=O)O1,inactive,–
CN(C)C(=O)C1(N2CCCCC2)CCN(CC[C@@]2(c3ccc(Cl)c(Cl)c3)CN(C(=O)c3ccccc3)CCO2)CC1,–,2.5 µM (active)
CCCCCCCCCCCCO,–,20 µM (active)
O=C1O[C@H]([C@@H](O)CO)C(O)=C1O,inactive,–
Cc1cc2c(cc1C(F)(F)F)N(C(=O)Nc1ccc(Oc3cccnc3C)nc1)CC2,inactive,–
CN(C[C@@H](CC[N+]12CCC(C3CCCCC3)(CC1)CC2)c1ccc(Cl)c(Cl)c1)C(=O)c1cc(C(F)(F)F)cc(C(F)(F)F)c1,–,1.14 µM (active)
CCN(CC)C(=O)c1cc(S(=O)(=O)Cc2ccccc2)c(N2CCC(c3ccccc3)CC2)cc1N(CC)CCN(C)C,–,1.54 µM (active)
CN1C(=O)CC[C@H]1c1cccnc1,inactive,–
COc1cc(C(=O)NC2CCN(C)CC2)ccc1Nc1ncc2c(n1)N(C1CCCC1)CC(F)(F)C(=O)N2C,–,29.9 µM (active)
CC(C)(C)c1cc(/C=C2\SC(N)=NC2=O)cc(C(C)(C)C)c1O,inactive,–
C[C@]12CC[C@@H]3c4ccc(O)cc4CC[C@H]3[C@@H]1CC[C@H]2O,inactive,–
CCCCCCCCOC(=O)c1cc(O)c(O)c(O)c1,inactive,–
O=C(O)c1ccccc1-n1cc(C(=O)O)c(=O)c2cc(Nc3c(F)cc(F)cc3Cl)c(Cl)cc21,–,20 µM (active)
Clc1ccccc1C(c1ccccc1)(c1ccccc1)n1ccnc1,–,5.84 µM (active)
O=c1[nH]sc2ccccc12,inactive,–
